Where “and” joins values, the source holds several entries; their conditions need not be identical. Equal values may be shown once. Inconclusive results are not listed. Calls of active or inactive are those of the source. The calls were made as follows, unless noted: active = hit-call score of the fitted dose curve at least 0.9, where 1 is the maximum; inconclusive = response in the unintended direction; inactive = score below 0.9.
Tests used:
[1] = TOX21_p53_BLA_p2_viability: Viability Assessment in the Tox21 HCT-116 p53 Agonism Beta-lactamase Assay, Phase 2 (AID 2283591);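 also: compound exposure lasted 16 h at 37 °C; actives lower the ATP signal meaning cytotoxicity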
In short: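 HCT116 p53-bla cells, 4000/well, dosed after 5 h plating (217-fold dilution of DMSO stocks) and incubated 16 h at 37C. Viability taken as cellular ATP by CellTiter-Glo luminescence after 30 min RT; signal loss marks cytotoxicity.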

[2] = molecular target: Cellular tumor antigen p53 (Homo sapiens) (UniProt P04637); assay: TOX21_p53_BLA_p2_ratio: Tox21 HCT-116 p53 Agonism Beta-lactamase Assay, Ratio, Phase 2 (AID 2283592)
Chain of Cellular tumor antigen p53 (Homo sapiens) (P04637 whole entry, looked up): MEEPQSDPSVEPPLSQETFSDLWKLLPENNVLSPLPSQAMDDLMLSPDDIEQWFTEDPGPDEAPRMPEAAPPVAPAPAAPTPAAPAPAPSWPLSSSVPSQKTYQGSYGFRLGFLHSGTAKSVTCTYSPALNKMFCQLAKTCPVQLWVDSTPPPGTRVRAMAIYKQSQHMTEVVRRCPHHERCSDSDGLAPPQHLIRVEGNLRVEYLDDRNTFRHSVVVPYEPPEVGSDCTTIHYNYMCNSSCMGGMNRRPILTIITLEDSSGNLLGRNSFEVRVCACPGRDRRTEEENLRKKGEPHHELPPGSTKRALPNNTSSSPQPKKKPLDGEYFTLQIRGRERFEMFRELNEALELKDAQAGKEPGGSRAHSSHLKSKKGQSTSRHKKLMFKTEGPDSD
In short: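 Cleaved-to-uncleaved substrate ratio (460 vs 530 nm) measured in HCT116 cells with an inducible beta-lactamase reporter linked to p53 activity. Compounds incubated 16 h at 37C before 2 h room-temperature CCF4-AM loading.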

[3] = TOX21_p53_BLA_p3_viability: Viability Assessment in the Tox21 HCT-116 p53 Agonism Beta-lactamase Assay, Phase 3 (AID 2283593);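 also: cells exposed to compound for 16 h before reading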
In short: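 HCT116 cells, 4000/well, dosed 5 h after plating by pin transfer (217-fold dilution from DMSO stock) and incubated 16 h at 37C, 5% CO2. Viability read as ATP luminescence with CellTiter-Glo after 30 min at room temperature.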

[4] = molecular target: Cellular tumor antigen p53 (Homo sapiens) (UniProt P04637); assay: TOX21_p53_BLA_p3_ratio: Tox21 HCT-116 p53 Agonism Beta-lactamase Assay, Ratio, Phase 3 (AID 2283596)
In short: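 Cells were seeded at 4000/well, rested 5 h at 37C, then dosed with DMSO compound solutions (217-fold dilution) for 16 h. CCF4-AM substrate was loaded for 2 h at room temperature, and the 460/530 nm emission ratio was fitted for gain of signal versus DMSO.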

[5] = TOX21_p53_BLA_p4_viability: Viability Assessment in the Tox21 HCT-116 p53 Agonism Beta-lactamase Assay, Phase 4 (AID 2283597);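 also: hits lower the luminescence signal meaning cytotoxicity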
In short: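 Viability is taken as cellular ATP: after 16 h compound exposure of HCT116 cells and a 2 h room-temperature CCF4-AM substrate step, CellTiter-Glo reagent is added and luminescence is measured 30 min later.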

[6] = molecular target: Cellular tumor antigen p53 (Homo sapiens) (UniProt P04637); assay: TOX21_p53_BLA_p5_ratio: Tox21 HCT-116 p53 Agonism Beta-lactamase Assay, Ratio, Phase 5 (AID 2283599)
In short: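 HCT-116 p53-bla cells (4000/well) plated 5 h, dosed with compound (217-fold DMSO dilution) for 16 h at 37 C; CCF4-AM substrate 2 h at room temperature. Activity is the 460/530 nm emission ratio (405 nm excitation), fitted in gain-of-signal direction versus DMSO.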

[7] = TOX21_p53_BLA_p5_viability: Viability Assessment in the Tox21 HCT-116 p53 Agonism Beta-lactamase Assay, Phase 5 (AID 2283600)
In short: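 Viability is taken from cellular ATP content, measured by luciferase luminescence in the same wells after the beta-lactamase ratio read. Cells are seeded at 4000 per well and exposed to DMSO-dissolved compounds, diluted 217-fold, for 16 h.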

[8] = molecular target: Cellular tumor antigen p53 (Homo sapiens) (UniProt P04637); assay: TOX21_p53_BLA_p4_ratio: Tox21 HCT-116 p53 Agonism Beta-lactamase Assay, Ratio, Phase 4 (AID 2283601)
In short: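 HCT-116 p53 beta-lactamase reporter cells (4000/well) preincubated 5 h, then compound (217-fold dilution of DMSO stock) for 16 h at 37C. CCF4-AM substrate added 2 h at room temperature; 460/530 nm emission ratio fitted upward versus DMSO.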

PGR (gene 5241) [9] = molecular target: PGR (gene 5241) (UniProt P06401); assay: TOX21_PR_BLA_Followup_Antagonist_ratio: Tox21 HEK293 Progesterone Receptor (PR) Antagonism Beta-lactamase Follow-Up Assay, Ratio (AID 2283934);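 also: PR-UAS-bla HEK293T cells stimulated with 1 nM R5020 agonist for 16 hr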
Chain of PGR (gene 5241) (P06401 whole entry, looked up): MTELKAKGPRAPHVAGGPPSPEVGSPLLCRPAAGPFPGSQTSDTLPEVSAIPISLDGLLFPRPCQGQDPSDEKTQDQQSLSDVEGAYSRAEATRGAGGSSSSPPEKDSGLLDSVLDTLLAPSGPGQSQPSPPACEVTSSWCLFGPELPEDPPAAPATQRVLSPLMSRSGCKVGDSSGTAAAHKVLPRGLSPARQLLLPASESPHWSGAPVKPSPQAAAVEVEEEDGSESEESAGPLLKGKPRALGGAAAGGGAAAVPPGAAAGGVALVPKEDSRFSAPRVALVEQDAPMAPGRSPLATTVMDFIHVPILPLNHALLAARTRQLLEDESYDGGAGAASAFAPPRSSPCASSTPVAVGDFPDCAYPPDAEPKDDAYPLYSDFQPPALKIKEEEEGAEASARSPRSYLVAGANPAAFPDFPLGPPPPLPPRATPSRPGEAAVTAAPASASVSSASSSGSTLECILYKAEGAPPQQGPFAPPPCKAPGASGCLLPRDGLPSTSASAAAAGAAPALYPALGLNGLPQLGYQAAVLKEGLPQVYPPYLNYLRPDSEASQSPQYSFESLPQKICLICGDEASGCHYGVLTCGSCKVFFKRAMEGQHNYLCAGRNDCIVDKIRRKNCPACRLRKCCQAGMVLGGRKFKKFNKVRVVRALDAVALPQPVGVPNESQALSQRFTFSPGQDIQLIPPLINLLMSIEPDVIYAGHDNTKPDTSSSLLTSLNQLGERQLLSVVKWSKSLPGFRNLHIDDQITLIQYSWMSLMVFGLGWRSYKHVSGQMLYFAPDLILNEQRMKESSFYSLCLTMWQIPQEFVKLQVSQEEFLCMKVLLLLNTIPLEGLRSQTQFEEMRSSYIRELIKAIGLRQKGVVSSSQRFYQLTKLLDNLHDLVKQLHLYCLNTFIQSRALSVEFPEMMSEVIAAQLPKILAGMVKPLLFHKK
In short: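 Measured in PR-UAS-bla HEK293T cells co-treated with compound and 1 nM promegestone for 16 hr; beta-lactamase ratio read after 2 h FRET substrate loading, with parallel CellTiter-Glo cytotoxicity.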

[10] = TOX21_PR_BLA_Followup_Agonist_viability: Viability Assessment in the Tox21 HEK293 Progesterone Receptor (PR) Agonism Beta-lactamase Follow-Up Assay (AID 2283935);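 also: signal loss means lower viability so actives are cytotoxic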
In short: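 Viability is read as CellTiter-Glo luminescence, where loss of signal indicates cytotoxicity. The cells are PR-UAS-bla HEK293T given compounds for 16 hr at 37C and 5% CO2, in the same wells used for the bla readout.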

[11] = TOX21_PR_BLA_Followup_Antagonist_viability: Viability Assessment in the Tox21 HEK293 Progesterone Receptor (PR) Antagonism Beta-lactamase Follow-Up Assay (AID 2283936);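 also: cells exposed to compound with R5020 agonist for 16 h; hits lower the luminescence signal meaning cytotoxicity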
In short: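 PR-UAS-bla HEK293T cells in medium with 2% charcoal-stripped FBS were treated with compounds plus R5020 for 16 hr at 37C. After the beta-lactamase read, CellTiter-Glo was added to the same wells and luminescence read after 30 min at room temperature.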

PGR (gene 5241) [12] = molecular target: PGR (gene 5241) (UniProt P06401); assay: TOX21_PR_LUC_Followup_Antagonist: Tox21 HEK293 Progesterone Receptor (PR) Antagonism Luciferase Follow-Up Assay (AID 2283938);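 also: curve fitted upward as signal gain over DMSO baseline despite antagonist label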
In short: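 A follow-up to the PR bla screen using HEK293-PR-A-luc cells, multiplexed with cell viability to flag cytotoxicity. Reporter luminescence after 16 h compound exposure was analysed relative to DMSO.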

[13] = TOX21_PR_LUC_Followup_Antagonist_viability: Viability Assessment in the Tox21 HEK293 Progesterone Receptor (PR) Antagonism Luciferase Follow-Up Assay (AID 2283940)
In short: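 Loss of CellTiter-Glo ATP signal indicates cytotoxicity in HEK293-PR-A-luc cells grown in 10% charcoal-stripped FBS medium, seeded 3,000 per well and incubated 16 h with compound at 37C.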

[14] = CCTE_Harrill_HTTr_Viability_MCF7: CCTE's 6-hour Cell Viability Assessment for the High-Throughput Transcriptomics (HTTr) Platform, in MCF-7 cells cultured in DMEM + 10% fetal bovine serum, Harrill Lab (AID 2284010; active = hit-call score of the fitted dose curve at least 0.9, where 1 is the maximum; inactive = score below 0.9)
In short: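 Eight-point concentration series, six-hour exposure. Propidium iodide exclusion imaged to assess membrane integrity as a cytotoxicity readout; bidirectional fitting was done with DMSO as negative control and activity baseline.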

[15] = CCTE_Harrill_HTTr_Apoptosis_MCF7: CCTE's 6-hour Apoptosis Assessment for the High-Throughput Transcriptomics (HTTr) Platform, in MCF-7 cells cultured in DMEM + 10% fetal bovine serum, Harrill Lab (AID 2284011; active = hit-call score of the fitted dose curve at least 0.9, where 1 is the maximum; inactive = score below 0.9)
In short: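 Cells are dosed with test chemicals at eight concentrations and imaged 6 hours later for caspase-3/7 activity using a green fluorogenic detection reagent. Activity is fitted in both directions against DMSO controls.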

Measured: AC50

Nc1c2c(nc3c1CCC3)CCCC2
inactive: [1] | [2] | [3] | [4] | [5] | [6] | [7] | [8]

COCCOC(=O)C1=C(C)NC(C)=C(C(=O)OC/C=C/c2ccccc2)C1c1cccc([N+](=O)[O-])c1 (stereo unspecified)
active: PGR (gene 5241) [9] 6.12 µM | PGR (gene 5241) [12] 7.18 µM
not listed: [14] | [15]
inactive: all other assays above

CCN(CC)CCNC(=O)c1c(C)[nH]c(/C=C2\C(=O)Nc3ccc(F)cc32)c1C
active: [5] 17.7 µM | [8] 37.1 µM
inactive: [1] | [2] | [3] | [4] | [6] | [7]

CCOC(=O)Oc1c(OC)cc(C(=O)O[C@@H]2C[C@@H]3CN4CCc5c([nH]c6cc(OC)ccc56)[C@H]4C[C@@H]3[C@H](C(=O)OC)[C@H]2OC)cc1OC
inactive: [1] | [2] | [3] | [4] | [5] | [6] | [7] | [8]

CC(C)C[C@H](NC(=O)[C@H](Cc1ccccc1)NC(=O)c1cnccn1)B(O)O
inactive: [10] | [11] | [13]
active: [1] 283 nM and 357 nM | [2] 9.74 nM and 12.9 nM | [3] 318 nM and 262 nM | [4] 10.5 nM and 14.1 nM | [5] 128 nM and 150 nM | [6] 25.2 nM and 15.7 nM | [7] 554 nM and 442 nM | [8] 9.86 nM and 13 nM | PGR (gene 5241) [9] 0.168 µM | PGR (gene 5241) [12] 0.0717 µM

C#C[C@]1(O)CC[C@H]2[C@@H]3CCc4cc(OC5CCCC5)ccc4[C@H]3CC[C@@]21C
active: [7] 37.8 µM | PGR (gene 5241) [9] 13.6 µM | PGR (gene 5241) [12] 16.2 µM
not listed: [14] | [15]
inactive: all other assays above

CC(C)C[C@H](NC(=O)[C@H](CCc1ccccc1)NC(=O)CN1CCOCC1)C(=O)N[C@@H](Cc1ccccc1)C(=O)N[C@@H](CC(C)C)C(=O)[C@@]1(C)CO1
active: [1] 757 nM | [2] 108 nM | [3] 1.09 µM | [4] 121 nM | [5] 0.759 µM | [6] 203 nM | [7] 1 µM | [8] 0.109 µM | PGR (gene 5241) [9] 15.9 µM | PGR (gene 5241) [12] 8.16 µM
inactive: [10] | [11] | [13]

O=C1Nc2ccc(Cl)cc2[C@@](C#CC2CC2)(C(F)(F)F)O1
active: [1] 37100 nM | [5] 36.3 µM | [6] 36700 nM | [7] 38.3 µM | [8] 43.5 µM | PGR (gene 5241) [9] 17 µM
inactive: all other assays above
